Laboratory results taken from PubChem BioAssay AID489018 (Southern Research Specialized Biocontainment Screening …, 2010).
Among all 2,300 compounds or so, about 350 (15%) were called active. The rule behind the calls is not given here. Not all results are given here. Entries with a potency or affinity are not part of this list.

Experiment: HepG2 cell cytotoxicity, dose response, cytotoxicity control for non-replicating M. tuberculosis project (AID 489018);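 note: HepG2 human liver cells; 100% = vehicle-treated cells and 0% = background signal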
Details: series mostly up to 20 µM; viability: at the top concentration

Row | SMILES | viability
1 | S=C1SCN(Cc2ccco2)CN1Cc1ccco1 | 90.5% (inactive)
2 | CN(C)S(=O)(=O)c1ccc(C(=O)Oc2ccccc2)cc1 | 91% (inactive)
3 | CCC(C)[C@H]1CN=C(N)N1CCc1cccc2ccccc12 (stereo partly specified) | 85.5% (inactive)
4 | Cc1cc(-c2c(C)[nH]n(-c3ccccc3)c2=O)n[nH]1 | 72.7% (inactive)
5 | C/C(=N\Nc1nc2ccccc2nc1C)c1ccccc1O | 91.6% (inactive)
6 | COc1ccc2oc(=O)c(/C(C)=N/NC(=O)c3ccncc3)cc2c1 | 104% (inactive)
7 | N=c1oc2ccc(Cl)cc2cc1C(=O)NC1CCCCCC1 | 87.9% (inactive)
8 | O=C(Oc1ccc(F)cc1)c1ccc2c(=O)n3c(nc2c1)CCC3 | 96.7% (inactive)
9 | Cc1ccc(-c2nnc(SCC#CCOC(=O)c3ccco3)o2)cc1 | 104% (inactive)
10 | CCOC(=O)C1=C(C)C/C(=N\NC(=O)c2ccccc2O)CC1 | 81.2% (inactive)
11 | Cc1cc(C)nc(Sc2ncnc(N)c2[N+](=O)[O-])n1 | 80.1% (inactive)
12 | Oc1ccccc1-c1nnc(COc2ccccc2)o1 | 89.6% (inactive)
13 | CNC(=O)COC(=O)c1ccc(-c2nc3ccccc3s2)s1 | 91.7% (inactive)
14 | CC(C)N1CCc2c(sc(NC(=O)CCS(=O)(=O)c3ccccc3)c2C#N)C1 | 104% (inactive)
15 | CCCCNC(=O)Nc1nnc(-c2ccc(OCC)cc2)o1 | 100% (inactive)
16 | Cc1ccc(CCC(=O)Nc2ccc(C)c(C)c2)o1 | 97.3% (inactive)
17 | Cc1ccc(C(=O)Nc2nnc(C3=COCCO3)o2)cc1C | 87.5% (inactive)
18 | C/C(=C\C(=O)c1ccc(Br)cc1)NNC(=O)c1ccccc1 | 70.2% (inactive)
19 | Cc1n[nH]c(=S)n1/N=C/c1ccc(OCc2ccc(Cl)cc2Cl)cc1 | 103% (inactive)
20 | CC(C)(C)c1csc(NC(=O)c2ccccc2O)n1 | 82.3% (inactive)
21 | O=C(O)c1ccccc1-c1ccccc1C(=O)Nc1nc2ccccc2s1 | 105% [at 5 µM] (inactive)
22 | Cc1ccc2c(c1)C(=O)C(=O)N2CCCOc1ccccc1 | 108% (inactive)
23 | CCCn1c(NC(=O)c2ccc([N+](=O)[O-])o2)nc2ccccc21 | 91.1% (inactive)
24 | COC(=O)c1ccc(C(=O)NC2CCCc3c2cnn3-c2cc(F)cc(F)c2)nc1 (stereo unspecified) | 74% (inactive)
25 | COC(=O)C1=C(C)N(CC2CC2)C(=NCc2cccc(Cl)c2)N[C@H]1c1ccccc1 | 76.5% (inactive)

Row | SMILES | viability
26 | O=C(COC(=O)c1cccc(C(F)(F)F)c1)NCc1ccccc1 | 99.9% (inactive)
27 | CCOC(=O)COc1cc(N)c(Cl)cc1Cl | 80.8% (inactive)
28 | CC(C)C1O/C(=N/C(=O)Nc2ccc(Cl)c(Cl)c2)NC1=O (stereo unspecified) | 95.4% (inactive)
29 | O=c1c2ccccc2sn1-c1ccccc1 | 93.9% (inactive)
30 | COC(=O)COc1ccc2cc(-c3ccc(OC)cc3)c(=O)oc2c1 | 105% (inactive)
31 | CC(C)(C)NC(=O)C(=O)NNC(=O)c1ccc(C(C)(C)C)cc1 | 88.5% (inactive)
32 | C#CCSc1nnc(-c2cccc3ccccc23)o1 | 85.7% (inactive)
33 | COc1ccc(OC(=O)CCc2c[nH]c3ccccc23)cc1 | 103% (inactive)
34 | O=C(COC(=O)CCc1c[nH]c2ccccc12)NCc1ccc(Cl)cc1 | 108% (inactive)
35 | O=C(COC(=O)CCc1c[nH]c2ccccc12)NCc1ccc2c(c1)OCO2 | 109% (inactive)
36 | N#Cc1ccc(COC(=O)CCc2c[nH]c3ccccc23)cc1 | 108% (inactive)
37 | CCc1ccc(NC(=O)C(=O)NNC(=O)COc2cccc(OC)c2)cc1 | 111% (inactive)
38 | O=C(NNc1nc2cc3c(cc2s1)OCCO3)c1ccccc1 | 98.9% (inactive)
39 | O=[N+]([O-])c1ccc(CNc2cccc(Cl)c2)s1 | 98.3% (inactive)
40 | CC1=NN(C(=O)c2csc(C)c2C)C(O)(C(F)(F)F)C1 (stereo unspecified) | 98% (inactive)
41 | CCOCC(=O)Nc1nc2ccc(C)cc2s1 | 87.5% (inactive)
42 | CCN(CC)CCSc1nnc2c3cc(C)ccc3n(Cc3ccccc3)c2n1 | 94% [at 5 µM] (inactive)
43 | O=C(Nc1nc2ccccc2n1CCN1CCCC1)c1ccc(Cl)cc1 | 97.8% [at 5 µM] (inactive)
44 | O=C(Nc1nc2ccccc2n1CCN1CCCC1)C1CCCCC1 | 105% (inactive)
45 | Cc1cccc(NC(=O)COC(=O)CCc2c[nH]c3ccccc23)c1 | 100% (inactive)
46 | O=C(COC(=O)c1ccccc1Cl)NCCC1=CCCCC1 | 106% [at 5 µM] (inactive)
47 | O=c1cc2[nH]c3ccccc3c(=O)n2nc1-c1ccccc1 | 96.7% (inactive)
48 | CC1CC(C)CN(C(=O)COC(=O)c2ccc([N+](=O)[O-])o2)C1 (stereo unspecified) | 98.8% (inactive)
49 | COc1ccc(S(=O)(=O)NCc2ccc3c(c2)cc(C)n3C)cc1 | 105% (inactive)
50 | COc1ccc(CCCC(=O)NCc2ccccc2)cc1C | 104% (inactive)

Row | SMILES | viability
51 | COC(=O)COc1ccc2c(-c3ccc(OC)cc3)cc(=O)oc2c1 | 105% (inactive)
52 | C=C1CCC[C@]2(C)C[C@H]3OC(=O)C(CNC(C)CCCC(C)C)[C@H]3CC12 (stereo partly specified) | 84.6% (inactive)
53 | O=C(Oc1ccccc1Cl)c1ccc2c(=O)n3c(nc2c1)CCC3 | 96.1% (inactive)
54 | CC(/C=C/c1cccc([N+](=O)[O-])c1)=N\NC(=O)c1ccncc1 | 92.2% (inactive)
55 | COC(=O)COc1cccc(/C=N/NC(=O)CCSc2ccccc2)c1 | 99.2% [at 5 µM] (inactive)
56 | C/C(=N\NC(=O)c1cccs1)c1ccc2c(c1)OCO2 | 86.2% (inactive)
57 | CC(/C=C/c1ccccc1)=N\NC(=O)c1ccc2c(c1)OCCO2 | 101% [at 5 µM] (inactive)
58 | Cc1occc1C(=O)N/N=C/c1ccc[nH]1 | 94.7% (inactive)
59 | Cc1occc1C(=O)N/N=C/C(Br)=C\c1ccccc1 | 73.8% (inactive)
60 | O=C(N/N=C/c1ccc[nH]1)c1ccc2c(c1)OCO2 | 94.7% [at 5 µM] (inactive)
61 | O=C(N/N=C\c1ccccc1OCc1ccccc1)c1ccco1 | 106% (inactive)
62 | C/C(Cn1nnc([N+](=O)[O-])n1)=N\NC(=O)c1ccncc1 | 83.8% (inactive)
63 | COC(=O)CN(C#N)c1nc(SC)nc(N(C)C)n1 | 103% (inactive)
64 | O=C1CCC/C(=N/Nc2ccc(Cl)cc2)C1 | 87.1% (inactive)
65 | CCOCCOC(=O)c1ccc(NC(=O)C2COc3ccccc3O2)cc1 (stereo unspecified) | 107% (inactive)
66 | Cc1cc(Cl)ccc1OC(C)C(=O)Nc1ccc([N+](=O)[O-])cn1 (stereo unspecified) | 105% (inactive)
67 | Cc1ccc(C)c(NC(=O)c2cc([N+](=O)[O-])cc([N+](=O)[O-])c2)c1 | 116% (inactive)
68 | O=C(CCc1ccc(Oc2cc([N+](=O)[O-])cc([N+](=O)[O-])c2)cc1)N1CCCCC1 | 85.8% (inactive)
69 | Cc1cc(C)n(C(=O)c2ccc([N+](=O)[O-])cc2[N+](=O)[O-])n1 | 102% (inactive)
70 | Cc1ccccc1-n1ncc2c([N+](=O)[O-])cc([N+](=O)[O-])cc21 | 97% (inactive)
71 | N/C(=N/OC(=O)c1ccccc1Cl)c1ncc([N+](=O)[O-])s1 | 102% (inactive)
72 | COc1ccc(OC)c(NC(=O)C(=O)NNC(=O)C23CC4CC(CC(C4)C2)C3)c1 | 87.2% (inactive)
73 | Brc1ccc(-c2ccc(CNCc3ccccn3)o2)cc1 | 104% [at 5 µM] (inactive)
74 | Cc1ccc2[nH]c3c(c2c1)CCCC3NCCO (stereo unspecified) | 101% (inactive)
75 | Cc1ccc2c(c1)c1c3n2CCN=C3CCC1 | 97.6% (inactive)

Row | SMILES | viability
76 | O=C(COc1cccc2ccccc12)Nc1nc2ccccc2[nH]1 | 106% (inactive)
77 | O=C(OCC(=O)N1CCC(c2ccccc2)=N1)c1ccc([N+](=O)[O-])s1 | 103% [at 5 µM] (inactive)
78 | Cc1ccc(C(=O)NNC(=S)NC(=O)c2ccc(Cl)cc2)cc1 | 91.2% [at 5 µM] (inactive)
79 | Cc1cc(Br)ccc1OCCCCN1CCC(C)CC1 | 80.7% (inactive)
80 | CCCCCOc1ccc(CSC2=NCCN2)cc1[N+](=O)[O-] | 93.7% (inactive)
81 | CCOC(=O)CCNC(=O)c1ccc2nc(C3CCCCC3)oc2c1 | 103% (inactive)
82 | CCOc1ccc(/C=N/OCC(=O)Nc2ccc3c(c2)OCO3)cc1 | 94.3% (inactive)
83 | O=C(Cn1cc([N+](=O)[O-])nc1[N+](=O)[O-])N1CCN(c2ccccc2)CC1 | 97.3% [at 5 µM] (inactive)
84 | CC1=NN(C(=O)c2ccc(Cn3nc(C)c(Br)c3C)cc2)C(O)(C(F)(F)F)C1 (stereo unspecified) | 80.5% (inactive)
85 | O=C(c1ccccc1[N+](=O)[O-])N1N=C(c2ccccc2)CC1(O)C(F)(F)F (stereo unspecified) | 101% [at 5 µM] (inactive)
86 | Cc1ccc(OC(=O)c2ccc(Br)o2)cc1 | 101% (inactive)
87 | O=C1NCC(O)=C1C=Nc1ccccc1O | 100% [at 5 µM] (inactive)
88 | COc1cccc(NC(=O)c2ccc(Cn3cc([N+](=O)[O-])cn3)o2)c1 | 97.7% (inactive)
89 | CCc1cccc(OCCCn2ccnc2)c1 | 101% [at 5 µM] (inactive)
90 | CCOc1ccc(OCC(=O)Nc2ccc(OC)cc2)cc1 | 96% (inactive)
91 | Cc1ccc(-c2noc(CCC(=O)Nc3cccc(C#N)c3)n2)cc1 | 100% (inactive)
92 | Cn1cccc1/C=C1/C(=O)NC(=S)N(Cc2ccc(F)cc2)C1=O | 107% (inactive)
93 | CCN1/C(=C(\O)c2ccccc2)C(=O)c2ccccc2S1(=O)=O | 71% (inactive)
94 | Cc1cc(NC(=O)c2ccccc2F)n(-c2nc3ccccc3[nH]2)n1 | 100% (inactive)
95 | Cc1cc(Nc2ccccc2)n(-c2nc3ccccc3[nH]2)n1 | 90.5% [at 5 µM] (inactive)
96 | Cc1ccc(C(=O)N/N=C\c2ccc(-c3ccc(Cl)cc3)o2)cn1 | 90.8% (inactive)
97 | CCN1CSC(=S)N(Cc2ccc(OC)cc2)C1 | 86.2% (inactive)
98 | COc1cc(/C=N/N(C)C)ccc1OC(=O)c1cccs1 | 108% (inactive)
99 | Cc1ccn2c(NC3CCCC3)c(-c3ccccn3)nc2c1 | 107% [at 5 µM] (inactive)
100 | O=C(CC1CCCCC1)NCc1ccccc1 | 98.8% (inactive)

Row | SMILES | viability
101 | Cc1cccc(C(=O)Nc2nnc(-c3cccnc3)o2)c1 | 95.1% (inactive)
102 | O=C(Nc1nnc(-c2ccc(F)cc2)o1)c1cc(Cl)sc1Cl | 89.7% (inactive)
103 | COc1ccc(C(=O)Nc2nnc(-c3ccccc3)o2)cc1OC | 90% (inactive)
104 | COc1cccc(-c2nnc(NC(=O)c3cccc(F)c3)o2)c1 | 91.6% [at 5 µM] (inactive)
105 | COc1cccc(C(=O)OCC(=O)Nc2nnc(-c3ccccc3)o2)c1 | 94% (inactive)
106 | COc1cccc(C(=O)Nc2nnc(-c3ccc(F)cc3)o2)c1 | 80.5% (inactive)
107 | O=C(Nc1nnc(-c2ccc(Cl)cc2)o1)c1ccccc1Br | 83.9% (inactive)
108 | Cc1ccc(C(=O)Nc2nnc(-c3ccncc3)o2)cc1 | 103% (inactive)
109 | O=C1c2cccc3c([N+](=O)[O-])ccc(c23)C(=O)N1c1ccc(Cl)cn1 | 80.3% (inactive)
110 | Cc1ccc(OCCCCn2ccnc2)c(Cl)c1 | 98.8% (inactive)
111 | O=C(CCNc1cccc(Cl)c1)c1ccco1 | 98.8% [at 5 µM] (inactive)
112 | CSc1ccccc1NC(=O)c1cc(C(C)C)on1 | 101% (inactive)
113 | COc1ccc(/C=C2\COc3ccccc3C2=O)cc1OC | 93% (inactive)
114 | COc1cccc(C(=O)OCC(=O)c2ccc(Br)s2)c1OC | 94.5% (inactive)
115 | CCCCOC(=O)Cn1c(-c2ccccc2)nc2ccccc2c1=O | 104% (inactive)
116 | O=C(Nc1nnc(-c2ccc(Cl)cc2)o1)c1cccc(N2C(=O)CCC2=O)c1 | 96.9% (inactive)
117 | COc1ccc(-c2nnc(NC(=O)C3=COCCO3)o2)cc1 | 81.8% (inactive)
118 | COc1ccc(C(=O)Nc2nnc(C3=COCCO3)o2)cc1 | 96.1% (inactive)
119 | O=C(Nc1ccc(S(=O)(=O)N2CCOCC2)cc1)c1ccc([N+](=O)[O-])s1 | 104% [at 5 µM] (inactive)
120 | O=C(Nc1nnc(-c2ccccc2Cl)o1)c1ccco1 | 102% (inactive)
121 | O=C(Nc1nnc(-c2ccccc2Cl)o1)c1cccnc1 | 91.2% (inactive)
